# GC-B act = human GC-B receptor activators, primary screen, HEK293 GC-B cells, cGMP TR-FRET, EC30 CNP. Atrial natriuretic peptide receptor 2 (Homo sapiens), P20594. 0% at EC30 CNP, 100% saturating CNP. activation, % at 10 µM. hit rate 0.11% among 370,000;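 active = activation at 10 µM reaching about 35% in either raw or pattern-adjusted values, limit read from the data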
# MsrA inh = bovine MsrA enzyme inhibitors, primary screen, biochemical, absorbance, HTS; Methionine sulfoxide reductase A (Bos taurus); purified bovine MsrA, absorbance read-out; inhibition, % at 15.5 µM; hit rate 0.75% among 360,000;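 note: 0% = vehicle wells with enzyme and 100% = reference inhibitor wells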
# NPR1 activator = GC-A stimulated cGMP production enhancers – HEK293 GC-A cells, cGMP TR-FRET, EC30 ANP, primary screen; Atrial natriuretic peptide receptor 1 (Homo sapiens), P16066; 0% at EC30 ANP, 100% saturating ANP; activation, % at 10 µM; hit rate 0.14% among 370,000; AID 1671463, 2021; in the data active = activation above about 40%
# Target sequence (P16066 whole entry, looked up): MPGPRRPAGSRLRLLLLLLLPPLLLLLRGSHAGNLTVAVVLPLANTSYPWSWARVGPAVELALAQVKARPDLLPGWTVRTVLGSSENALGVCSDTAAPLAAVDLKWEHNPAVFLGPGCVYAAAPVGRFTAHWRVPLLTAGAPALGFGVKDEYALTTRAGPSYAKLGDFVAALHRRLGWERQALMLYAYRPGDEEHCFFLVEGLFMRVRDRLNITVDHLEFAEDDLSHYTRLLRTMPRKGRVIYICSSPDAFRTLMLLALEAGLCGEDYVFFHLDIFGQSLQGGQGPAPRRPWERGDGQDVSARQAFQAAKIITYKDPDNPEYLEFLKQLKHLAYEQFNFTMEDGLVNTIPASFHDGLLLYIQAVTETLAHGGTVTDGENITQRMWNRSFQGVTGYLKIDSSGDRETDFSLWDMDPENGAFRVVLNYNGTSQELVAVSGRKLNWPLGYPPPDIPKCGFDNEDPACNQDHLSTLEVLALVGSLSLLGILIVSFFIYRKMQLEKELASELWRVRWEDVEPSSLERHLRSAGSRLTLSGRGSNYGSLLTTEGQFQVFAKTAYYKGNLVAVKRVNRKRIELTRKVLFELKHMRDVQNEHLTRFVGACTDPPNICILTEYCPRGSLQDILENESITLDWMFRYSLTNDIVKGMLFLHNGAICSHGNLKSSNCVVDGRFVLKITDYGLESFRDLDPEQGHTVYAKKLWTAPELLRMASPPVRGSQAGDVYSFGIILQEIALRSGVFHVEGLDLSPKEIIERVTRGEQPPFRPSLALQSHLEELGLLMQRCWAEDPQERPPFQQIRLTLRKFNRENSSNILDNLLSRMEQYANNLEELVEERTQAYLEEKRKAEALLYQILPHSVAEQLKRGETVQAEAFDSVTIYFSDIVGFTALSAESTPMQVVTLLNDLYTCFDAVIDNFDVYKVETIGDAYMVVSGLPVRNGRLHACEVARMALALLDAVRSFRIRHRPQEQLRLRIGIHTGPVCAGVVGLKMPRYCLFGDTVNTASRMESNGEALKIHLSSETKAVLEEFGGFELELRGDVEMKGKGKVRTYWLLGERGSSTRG
# MsrA act = bovine MsrA enzyme activators, primary screen, biochemical, absorbance, HTS. Methionine sulfoxide reductase A (Bos taurus). purified bovine MsrA, absorbance read-out. activation, % at 10.6 µM. hit rate 0.3% among 360,000; in the data active = activation above about 7.5%;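 note: 0% = vehicle and 100% = reference activator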
# MsrA inh confirm = bovine MsrA inhibitors, retest, confirmation, biochemical, absorbance, HTS | shares compounds with MsrA inh | purified bovine MsrA, absorbance read-out | inhibition, % at 15.5 µM | hit rate 41% among 2,300;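 note: coupled to thioredoxin reductase with NADPH and selenocystamine and DMSO as substrate; 0% = vehicle only and 100% = full effect of reference inhibitor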
# * hit, by the source's call; . = no result given. A selection: hits, their analogues and other compounds. The true share with any hit is near 1.2%. Cut-off read from the data, not from the text of the source, unless noted: active = inhibition above about 4.5%; inactive = the rest.
SMILES,GC-B act,MsrA inh,NPR1 activator,MsrA act,MsrA inh confirm
O=C(NCc1ccco1)OC1CCC12CCC(c1ccccc1)CC2 (configuration not stated),-6.6,.,1.8,.,.
O=C1C(Cl)=C(NCCCN2CCOCC2)C(=O)N1CCc1ccccc1,1.8,26.9*,2.0,-0.5,25.2*
O=C(N/N=C/c1cccn1-c1ccc(O)cc1)c1cccc2ccccc12,-1.6,5.2*,-4.4,0.3,2.7
CCn1ncc([N+](=O)[O-])c1C(=O)Nc1nc2cccc(C)c2s1,3.4,-0.5,-2.5,-6.0,.
O=S(=O)(c1ccccc1F)n1c(CN2CCOCC2)nc2ccccc21,-7.9,.,2.9,.,.
O=C(CCc1nc2ccccc2[nH]1)N1CCN(C(=O)c2ccco2)CC1,-2.7,0.1,0.3,-0.4,.
CCN(CC)CCn1c(-c2ccccc2)nc(=S)c2c1CC(C)(C)OC2,4.2,6.3*,0.4,-5.8,4.2
Cc1nonc1C(=O)N/N=C/c1ccc(O)c(O)c1,-4.8,3.7,4.6,-3.4,.
CCC(C)(C)C(=O)N1CCC(C(=O)NC2CCCc3ccccc32)CC1 (configuration not stated),-5.7,.,0.3,.,.
CCOC(=O)C(Cc1ccccc1)CP(=O)(OC)[C@@H](C)NC(=O)OCc1ccccc1 (some centres not stated),-3.8,.,0.8,.,.
O=C(Nc1ccc(N2C(=O)[C@@H]3[C@H](C2=O)[C@@H]2C=C[C@H]3C2)c(Cl)c1)c1ccccn1,-1.0,.,-1.3,.,.
Cc1ccc(-c2nn(-c3ccccc3)cc2/C=N/NC(=O)c2ccc(Br)o2)cc1,6.0,0.8,-6.6,-3.6,.
Cc1ccccc1N=Nc1c(N)[nH]n(-c2ccccc2)c1=O,-10.8,.,-3.4,.,.
COc1ccc(N=Cc2nc(-c3ccco3)oc2O)cc1,-9.0,0.9,-2.7,-2.9,.
CS/C(Nc1cc(Cl)ccc1Cl)=C(/C#N)C(=O)c1ccco1,0.8,5.0*,1.9,-5.3,2.6
C[C@H]1CCC[C@H](O)CC(=O)c2c(O)cc(O)cc2CC(=O)O1,-2.8,.,2.5,.,.
CC(O)CNc1cc(N)c([N+](=O)[O-])cc1[N+](=O)[O-] (configuration not stated),-6.1,5.2*,1.7,-18.1,6.2*
CN(C)c1ccc(C=NCC2(O)CCOC(C)(C)C2)cc1 (configuration not stated),5.7,5.2*,0.5,-9.7,4.8*
O=C(O)CCSc1ccc([N+](=O)[O-])cc1[N+](=O)[O-],0.0,5.4*,1.3,-11.6,3.0
COc1cccc(/C=N/n2c(C3CCCCC3)n[nH]c2=S)c1,-6.5,8.2*,8.1,2.2,6.5*
Cc1cc(/C=C2/NC(=O)N(Cc3ccccc3F)C2=O)c(C)n1C,3.5,1.4,1.7,-4.4,.
COc1ccc(/C=C/C(=O)Nc2ccccc2)cc1OC,-5.5,2.3,0.1,-1.5,.
COc1ccc(C(=O)N/C(=C/c2cccs2)c2nc3ccccc3[nH]2)cc1OC,-4.6,5.3*,-6.0,-4.6,4.3
O=[N+]([O-])c1cc([N+](=O)[O-])c(Oc2cccc(Cl)c2Cl)cc1NN1CCCCC1,3.4,0.3,-0.1,-2.3,.
Nc1ccc(-c2nc3ccc([N+](=O)[O-])cc3[nH]2)cc1,19.8,2.3,17.5,-10.2,.
SMILES,GC-B act,MsrA inh,NPR1 activator,MsrA act,MsrA inh confirm
Nc1nonc1-c1nc2ccccc2n1CC(=O)N/N=C/c1ccc(-c2cccc(C(=O)O)c2)o1,2.7,5.7*,-0.8,-4.9,6.3*
CNC(=O)c1cc2ccc(OC)cc2oc1=O,0.4,5.2*,-0.7,-4.3,5.7*
CCN(C)C(=O)CN1C(=O)C2CCCCN2C(=O)c2ccccc21 (configuration not stated),-4.7,.,-1.3,.,.
N#Cc1c(-n2cccc2/C=N/O)sc2c1CCCC2,2.4,16.2*,-1.9,-1.8,13.6*
O=C(N/N=C/c1ccc(Br)o1)/C(=C/c1ccc([N+](=O)[O-])cc1)NC(=O)c1ccccc1,-3.0,5.3*,-4.5,-3.0,3.0
CC(C)(C)OC(=O)NCC(=O)Oc1cc2oc(=O)cc(-c3ccccc3)c2cc1Cl,-5.2,1.9,11.4,-4.7,.
Cc1cccc(C(=O)N/N=C/c2ccc[nH]2)c1,-1.8,4.3,3.2,-7.0,.
COc1ccc(C=NNc2nc3c([nH]2)c(=O)n(C)c(=O)n3C)cc1,-6.9,5.5*,-8.3,-2.7,2.5
O=[N+]([O-])c1ccccc1/C=C/C1Nc2cccc3cccc(c23)N1,4.0,.,-3.4,.,.
CN(C)/C=N/c1nc2nccc(-c3cccs3)n2n1,3.0,7.1*,5.9,-6.8,6.1*
CCCC[n+]1ccc(-c2nc3ccc([N+](=O)[O-])cc3[nH]2)cc1,0.3,4.8*,2.3,0.0,3.8
Cc1ccc(S(=O)(=O)c2ccc([N+](=O)[O-])cn2)cc1,4.2,1.7,9.4,4.2,.
COC(=O)[C@]12C[C@H](CC(=O)NCC3CCCCC3)C(=O)N(Cc3ccco3)C1=C[C@H](C(C)C)O[C@@H]2C1CC1,-14.1,.,-14.5,.,.
COC(=O)c1sccc1NC(=O)c1ccc(Br)o1,-12.0,5.7*,3.5,2.2,2.5
CCOc1cc(/C=N\NC(=O)c2ccc(C)nc2)cc([N+](=O)[O-])c1O,-10.5,8.0*,-15.7,-3.2,6.4*
CC(=O)c1cc(-c2ccc3nonc3c2)c(=O)n2c1CCC2,0.0,.,-0.5,.,.
O=[N+]([O-])c1ccc(Cl)c(-c2ccc(/C=N/n3cnnc3)o2)c1,-12.9,5.2*,-7.2,-9.4,6.0*
COc1cc(/C=N/NC(=S)NCCN2CCOCC2)ccc1O,2.1,7.4*,-0.1,-4.9,5.2*
Oc1ccccc1C=NN1CCN(Cc2ccccc2)CC1,11.7,.,3.2,.,.
Cc1ccc(S(=O)(=O)N2c3ccc(F)cc3C[C@H]2CSc2ccccc2)cc1,-4.7,.,-0.8,.,.
CC(C)CN1C(=O)C[C@@]2(C(=O)N(C)c3ccc(NS(=O)(=O)C4CCCCC4)cc32)C1c1ccccc1 (some centres not stated),-0.7,.,-4.0,.,.
COCCCNC(=O)C[C@H]1C[C@@]2(C(=O)OC)C(=C[C@H](C(C)C)O[C@@H]2C2CC2)N(Cc2cccc3ccccc23)C1=O,-5.3,.,-6.2,.,.
COC(=O)/C(=C1/Oc2cc3c(cc2S1)OCO3)C(F)(F)F,1.4,6.6*,2.8,-0.1,7.0*
O=C(N[C@H](C(=O)N1CCC[C@H]1C(=O)NCCc1ccccc1Cl)c1ccccc1)c1cccs1,-11.1,-0.6,-7.4,.,.
COCCCNC(=O)CSc1nnc(-c2ccncc2)n1-c1ccc(OC)cc1,0.4,.,0.8,.,.
Cc1ccc(S(=O)(=O)c2c(N)n(NC(=O)c3ccco3)c3nc4ccccc4nc23)cc1,3.5,4.8*,1.5,0.5,2.4
CC1(C)CC(=O)c2sc(NS(=O)(=O)c3ccc([N+](=O)[O-])cc3)nc2C1,-0.4,6.3*,-3.1,-2.3,3.7
O=Cc1cn(-c2ccccc2)nc1-c1cccnc1,-0.5,10.9*,1.5,-7.9,4.1
O=C(N/N=C/C(Cl)=C/c1ccc([N+](=O)[O-])cc1)C(=O)Nc1ccccc1C(=O)O,-10.7,7.5*,-4.3,-3.9,3.5
O=C(COc1ccccc1[N+](=O)[O-])N(Cc1ccccc1)c1ccccn1,4.0,7.3*,-0.4,-3.0,2.3

# High-throughput results as filed in PubChem BioAssay.
